Data taken from PubChem BioAssay AID651640 (Broad Institute, 2012).
Values joined by “and” are separate entries in the source; they are usually repeats but may differ in a detail not shown here. Equal values may be shown once. Among all 350,000 compounds or so, about 6,000 (1.7%) were called active. Not shown: some 5% with an inconclusive outcome. Rule as the data show it: active = CPE inhibition above about 20% (passing the limit was not always enough); inconclusive = no clear call, values can overlap the other calls; tested in BHK-21 cells. The list comes from a sample in which actives are over-represented; it also holds similar structures and randomly drawn compounds. A structure can be active in one record and inactive in another.

test: inhibitors of DENV2 cytopathic effect, primary screen, cell-based, plate reader, single concentration (AID 651640); settings: DENV2-infected cells, cytopathic effect rescue, at 9.99 µM, stronger effect = higher value;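 also: 0% = median of neutral control wells and 100% = median of positive control wells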

SMILES | CPE inhibition
CCCC/C=C/c1cccc2nncn12 | 28.7% (active)
C[C@H](CO)N1C[C@H](C)[C@@H](CN(C)Cc2ccc(C(F)(F)F)cc2)OCCCC[C@H](C)Oc2ccc(NC(=O)C3CCCCC3)cc2C1=O | -1.83% (inactive)
C[C@@H]1CN([C@H](C)CO)C(=O)c2cccc(NC(=O)C3CCCCC3)c2O[C@@H]1CN(C)C(=O)NC1CCCCC1 | 21.7% (active)
C[C@@H]1CCCCO[C@@H](CN(C)C(=O)C2CCCCC2)[C@@H](C)CN([C@H](C)CO)C(=O)c2cc(NC(=O)c3ccccc3)ccc2O1 | 17.1% (inactive)
O=C(C[C@H]1C[C@H]2c3cc(NC(=O)Nc4ccccc4)ccc3O[C@H]2[C@H](CO)O1)NC1CCCC1 | 16.7% (inactive)
O=C(C[C@@H]1C[C@H]2c3cc(NS(=O)(=O)c4ccc(F)cc4)ccc3O[C@H]2[C@H](CO)O1)NC1CCCC1 | -5.59% (inactive)
CO[C@@H]1CN(C)C(=O)c2cc(NS(=O)(=O)c3ccc(Cl)cc3)ccc2OC[C@H](C)NC[C@@H]1C | -4.08% (inactive)
CS(=O)(=O)N1[C@H](C#N)[C@H](c2ccccc2-c2ccc(F)cc2)[C@@H]1CO | 29.1% (active)
Cc1ccc(S(=O)(=O)NCC[C@H]2CC[C@@H](NS(=O)(=O)c3ccccc3Cl)[C@H](CO)O2)cc1 | -7.15% (inactive)
CO[C@@H]1CN(C)C(=O)c2ccc(NC(=O)c3ccc(F)cc3)cc2OC[C@H](C)N(C(=O)c2ccc(F)cc2)C[C@@H]1C | -1.44% (inactive)
O=C(C[C@H]1CC[C@H](NC(=O)Nc2ccc(C(F)(F)F)cc2)[C@H](CO)O1)NCCN1CCCC1 | 1.56% (inactive)
COCC#Cc1cnc2c(c1)C(=O)N([C@@H](C)CO)C[C@@H](C)[C@@H](CN(C)C(=O)Nc1ccc(OC)cc1)O2 | -9.58% (inactive)
C[C@@H]1CCCCO[C@@H](CN(C)C(=O)CCC(F)(F)F)[C@@H](C)CN([C@H](C)CO)C(=O)c2cc(NC(=O)CCC(F)(F)F)ccc2O1 | 4.89% (inactive)
C[C@H](CO)N1C[C@H](C)[C@H](CN(C)Cc2ccncc2)Oc2ccc(NC(=O)Nc3ccc(F)cc3)cc2C1=O | -10.5% (inactive)
CC(C)(C)[S@](=O)N1Cc2cc(C(=O)N3CCCCC3)nc(-c3cccc(-c4ccccc4F)c3)c2[C@@H]1CCO | 1.74% (inactive)
CC(C)NC(=O)N1C[C@H]2[C@@H](c3ccccc31)[C@H](CO)N2C(=O)c1ccccc1F | -10% (inactive)
O=C(Cc1ccccn1)N[C@H]1CC[C@@H](CC(=O)N2CCCCC2)O[C@@H]1CO | -2.26% (inactive)
C[C@@H]1CN([C@@H](C)CO)C(=O)c2cc(NC(=O)CCCN(C)C)ccc2O[C@@H](C)CCCCO[C@@H]1CN(C)S(=O)(=O)c1ccc(Cl)cc1 | -4.63% (inactive)
O=C(NCC1CC1)[C@@H]1[C@@H](CO)[C@@H]2Cn3c(ccc(-c4ccncc4)c3=O)[C@@H]2N1Cc1cocn1 | 6.32% (inactive)
O=C(Nc1ccccc1)N[C@@H]1CC[C@H](CCNS(=O)(=O)c2ccccc2F)O[C@@H]1CO | -0.044% (inactive)
COc1ccc(-c2cn[nH]c2-c2ccc(OC)cc2)cc1 | 4.92% (inactive)
COc1ccc(C[C@H]2CN3C(=NC[C@H]3C)N2CCNC(=O)CCC2CCCCC2)cc1 | -4.48% (inactive)

SMILES | CPE inhibition
C[C@@H]1CN([C@H](C)CO)C(=O)c2cc(N(C)C)ccc2O[C@@H]1CN(C)S(=O)(=O)c1cn(C)cn1 | 70.9% (active)
C[C@H]1CN([C@@H](C)CO)S(=O)(=O)c2ccc(C#Cc3cccc(F)c3)cc2O[C@@H]1CN(C)S(=O)(=O)c1cn(C)cn1 | -0.538% (inactive)
O=C(Nc1ccc(C(F)(F)F)cc1)N[C@@H]1CC[C@H](CCNC(=O)c2ccccc2F)O[C@@H]1CO | 5.46% (inactive)
CCc1nc2c(OCCc3cccc(OC)c3)cccn2c1N(C)C(=O)c1ccc(C)cc1 | 35.1% (active)
COc1ccc(-c2cc(NC=O)c3ncc(-c4cc(OC)c(OC)c(OC)c4)n3c2)c(OC)c1 | 42.3% (active)
C[C@@H]1CCCCO[C@@H](CN(C)S(=O)(=O)c2cn(C)cn2)[C@H](C)CN([C@H](C)CO)C(=O)c2cc(NS(=O)(=O)c3ccc(Cl)cc3)ccc2O1 | 3.2% (inactive)
CO[C@@H]1CN(C)C(=O)c2cc(NC(=O)C3CCOCC3)ccc2OC[C@@H](C)NC[C@@H]1C | 23.2% (active)
CCC(CC)COC(=O)C1=C(C)NC(=O)NC1c1ccc([N+](=O)[O-])cc1 (stereo unspecified) | 4.17% (inactive)
C=CCOc1ccccc1CNn1c(C)n[nH]c1=S | 25.4% (active)
COc1ccccc1NC(=O)N[C@H]1C=C[C@@H](CC(=O)N[C@@H](C)c2ccccc2)O[C@@H]1CO | 20.2% (active)
C[C@@H]1CCCCO[C@H](CN(C)C(=O)Nc2ccc3c(c2)OCO3)[C@H](C)CN([C@H](C)CO)C(=O)c2cc(NS(C)(=O)=O)ccc2O1 | 11.9% (inactive)
Cc1ccccc1NC(=O)Cc1nc(COC(=O)C(C)(C)Oc2ccc(Cl)cc2)cs1 | 45.3% (active)
O=C(NCc1ccccc1)[C@H]1CCCN1C(=O)[C@@H]1CCCN1C(=O)c1ccc(Cl)cc1Cl | 40.8% (active)
CN1CCN(C(=O)c2cc3c(c(-c4cccc(-c5ccc(C(=O)N(C)C)cc5)c4)n2)[C@@H](CCO)N([S@](=O)C(C)(C)C)C3)CC1 | 1.85% (inactive)
C/C=C/c1ccc([C@@H]2[C@H](CO)N(CCC(F)(F)F)C23CN(C(=O)CC)C3)cc1 | 8.21% (inactive)
COc1ccc(NC(=O)N(C)C[C@H]2OCCCC[C@@H](C)Oc3ccc(NC(=O)NC4CCCCC4)cc3C(=O)N([C@H](C)CO)C[C@H]2C)cc1 | 9.97% (inactive)
COc1cccc(NC(=O)CN(C)CC(=O)Nc2ccc3c(c2)CCC3)c1 | 4.15% (inactive)
COc1ccc(S(=O)(=O)N(C)C[C@@H]2OCCCC[C@@H](C)Oc3ccc(NC(=O)CCCN(C)C)cc3C(=O)N([C@@H](C)CO)C[C@@H]2C)cc1 | 0.066% (inactive)
CO[C@@H]1CN(C)C(=O)c2cc(NC(=O)NC3CCCCC3)ccc2OC[C@H](C)N(CC2CC2)C[C@H]1C | 5.48% (inactive)
CO[C@H]1CN(C)C(=O)c2ccc(NC(=O)c3nc4ccccc4s3)cc2OC[C@H](C)N(Cc2cccnc2)C[C@@H]1C | 3.73% (inactive)
Nc1[nH]c(C(=O)c2ccc(Br)cc2)c(-c2ccc3c(c2)OCO3)c1C(=O)NCCc1c[nH]c2ccccc12 | 9.1% (inactive)
Cc1cccc(-c2ccc(C3[C@H]4CNC[C@@H]3N4S(=O)(=O)c3ccccc3F)cc2)c1 (stereo partly specified) | -1.96% (inactive) and 22.1% (active)

SMILES | CPE inhibition
C[C@@H]1CN([C@H](C)CO)C(=O)c2cc(NS(=O)(=O)c3cccs3)ccc2O[C@@H](C)CCCCO[C@@H]1CN(C)S(=O)(=O)c1ccc(Cl)cc1 | 22.8% (active)
C[C@H]1CN([C@@H](C)CO)S(=O)(=O)c2ccc(C#Cc3ccncc3)cc2O[C@@H]1CN(C)C(=O)Nc1ccc2c(c1)OCO2 | 13.3% (inactive)
C/C=C/c1cnc2c(c1)C(=O)N([C@@H](C)CO)C[C@@H](C)[C@@H](CN(C)C(=O)c1cnccn1)O2 | 2.38% (inactive)
Cc1noc(C)c1NC(=O)N(C)C[C@@H]1Oc2cc(C#CCC(C)C)ccc2S(=O)(=O)N([C@H](C)CO)C[C@@H]1C | 16.2% (inactive)
COC(=O)c1c(-c2ccc(OC)cc2)c2c(c3c4ccccc4n(S(=O)(=O)c4ccc(C)cc4)c13)C(=O)N(C)C2 | 2.43% (inactive)
Cc1nc(SCc2ccc(F)cc2)c([N+](=O)[O-])[nH]1 | 70.9% (active)
O=C(Cc1ccccn1)N1CC(=O)N2[C@H](C1)[C@@H](c1ccc(-c3ccccc3)cc1)[C@@H]2CO | 4.12% (inactive)
CC(C)NC(=O)N(C)C[C@@H]1Oc2ccc(NC(=O)Cn3cnnn3)cc2CC(=O)N([C@H](C)CO)C[C@H]1C | -6.63% (inactive)
C[C@H](CO)N1C[C@H](C)[C@@H](CN(C)Cc2ccncc2)Oc2ccc(NC(=O)Nc3ccccc3)cc2C1=O | 7.94% (inactive)
O=S(=O)(Cc1ccccc1)N1CCCCN2[C@@H](CO)[C@@H](c3ccc(-c4ccc(F)cc4)cc3)[C@@H]2C1 | -23% (inactive)
COc1ccc(S(=O)(=O)N(C)C[C@H]2OCCCC[C@H](C)Oc3ccc(NC(=O)Nc4ccc5c(c4)OCO5)cc3C(=O)N([C@@H](C)CO)C[C@@H]2C)cc1 | -7.54% (inactive)
C[C@@H]1CCCCO[C@H](CN(C)S(=O)(=O)c2cn(C)cn2)[C@@H](C)CN([C@@H](C)CO)C(=O)c2cc(NC(=O)c3ccncc3)ccc2O1 | 1.9% (inactive)
O=C(C[C@H]1C[C@H](C(=O)N2CCOCC2)[C@@]2(CCC3CCCC3)c3[nH]c4ccc(Cl)cc4c3CCN2C1=O)NCc1ccco1 | 88.4% (active)
Nc1ccccc1-c1cn(CC(=O)Nc2ccon2)nn1 | 15.8% (inactive)
COc1ccc2c(c1)[C@H]1[C@H](CO2)[C@H](c2ccccc2)[C@]2(C)C(=O)Nc3cc(F)c(F)cc3C(=O)N12 | -1.62% (inactive)
C[C@@H]1CN([C@@H](C)CO)C(=O)c2cccc(NC(=O)C3CCOCC3)c2O[C@H]1CN(C)C(=O)NC1CCCCC1 | -1.68% (inactive)
C[C@@H]1CCCCO[C@H](CN(C)CC2CC2)[C@@H](C)CN([C@H](C)CO)C(=O)c2cc(NC(=O)Cc3ccccc3)ccc2O1 | 13.5% (inactive)
CCO[C@H]1OC(C(=O)Nc2ccccc2)=C[C@@H](C2CC2)[C@@H]1CCCO | -12.3% (inactive)
C[C@H]1CN([C@@H](C)CO)C(=O)c2cccc(NC(=O)C3CCOCC3)c2O[C@H]1CN(C)S(C)(=O)=O | 12.7% (inactive)
CN(C)C(=O)c1ccc(-c2ccc([C@H]3[C@@H](CO)N4C(=O)CN(C(=O)CC5CC5)C[C@@H]34)cc2)cc1 | -1.06% (inactive)
COc1ccc(C2CC(c3cccs3)=NN2C(=O)CSc2nncs2)cc1OC (stereo unspecified) | 6.81% (inactive)
COc1cccc(NC(=O)N(C)C[C@H]2Oc3cc(/C=C/c4ccccc4)ccc3S(=O)(=O)N([C@H](C)CO)C[C@@H]2C)c1 | 1.83% (inactive)
